Screening results as filed in PubChem.
Rows were chosen to be rich in hits. Some 21% of all compounds tested hit in one or more screens of this group.
RORg inh – qHTS for inhibitors of ROR gamma transcriptional activity; Nuclear receptor ROR-gamma (Mus musculus), P51450; Drosophila S2 Gal4-RORgamma UAS-luciferase reporter, 20 h; Potency, µM (titrated, usually from 53.6 µM), inactives show at the top dose activity change, negative = inhibition, actives largely listed as inhibitors; actives 5.4% (n = 310,000); AID 2551, 2010; also: potency is read from the fitted curve at half-maximal effect; nearly all actives have a fitted effect of over 60% in size
Target sequence (P51450 whole entry, looked up, the tested form may be a part): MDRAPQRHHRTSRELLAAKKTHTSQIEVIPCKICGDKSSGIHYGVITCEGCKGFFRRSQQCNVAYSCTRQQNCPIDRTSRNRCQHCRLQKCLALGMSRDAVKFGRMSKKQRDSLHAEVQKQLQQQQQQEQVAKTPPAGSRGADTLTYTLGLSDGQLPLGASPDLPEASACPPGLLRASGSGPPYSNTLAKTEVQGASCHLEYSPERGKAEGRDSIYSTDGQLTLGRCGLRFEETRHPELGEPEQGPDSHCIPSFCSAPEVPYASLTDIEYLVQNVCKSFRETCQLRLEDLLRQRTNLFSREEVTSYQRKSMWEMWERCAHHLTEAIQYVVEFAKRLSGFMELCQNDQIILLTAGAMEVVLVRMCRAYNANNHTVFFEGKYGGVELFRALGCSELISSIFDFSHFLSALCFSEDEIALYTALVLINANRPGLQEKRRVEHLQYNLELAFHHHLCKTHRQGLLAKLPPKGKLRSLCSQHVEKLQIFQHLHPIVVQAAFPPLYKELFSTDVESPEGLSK
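Drosophila Schneider cells stably carrying a metallothionein-driven Gal4 DBD–ROR gamma fusion and a UAS-Photinus luciferase reporter were exposed to compound for 1 hr, then induced with copper sulfate (700 uM final) for 20 hr at ambient temperature before luminescence reading.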
Gal4-VP16 FLuc – VP16 counterscreen qHTS for inhibitors of ROR gamma transcriptional activity; Drosophila S2 Gal4-VP16 UAS-luciferase, luminescence, 20 h; Potency, µM (titrated, usually from 53.6 µM), inactives show top-dose activity, negative = inhibition, hits mostly inhibitors; actives 3.5% (n = 310,000);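 also: Gal4-VP16 expression switched on by copper sulfate through the metallothionein promoter; potency is read from the fitted curve at half-maximal effect; nearly all actives have a fitted effect of over 50% in size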
IL1B secr inh – qHTS for Inhibitors of Inflammasome Signaling: IL-1-beta AlphaLISA Primary Screen | THP-1 LPS/ATP IL-1B secretion, AlphaLISA, 16 h; active compounds read low | activity change, % at 57.5 µM | actives 4.7% (n = 360,000) | AID 743279, 2014; in the data active = activity change below about -50%; inconclusive = mostly about -30% to -49%
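THP-1 cells pretreated 1 hr with compounds (up to 57.5 uM final), then stimulated with LPS (250 ng/mL final) plus ATP (1.25 mM final); secreted IL-1B measured by AlphaLISA after 16 hr, decreased signal indicating inhibition.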
ELG1 repair inh – qHTS screen for small molecules that inhibit ELG1-dependent DNA repair in human embryonic kidney (HEK293T) cells expressing luciferase-tagged ELG1; HEK293T ELG1-luciferase reporter, luminescence, 16 h; DNA damage induced by 5-fluorouridine; Potency, µM (doses to about 46.1 µM), for inactives: at the highest dose activity change, negative = inhibition, usual class: inhibitors; actives 2.3% (n = 330,000); AID 504467, 2011; also: potency is read from the fitted curve at half-maximal effect; nearly all actives have a fitted effect of over 55% in size
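In this reporter screen, reduction of luminescence relative to DMSO vehicle indicated activity. Compounds and 5-fluorouridine were added together to 2,000 cells per well, incubated for 16 hr at 37 °C, then developed with ONE-Glo.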
DT40 TDP1 no CPT – qHTS for Inhibitors of human tyrosyl-DNA phosphodiesterase 1 (TDP1): qHTS in cells in absence of CPT; DT40 Tdp1-/- hTDP1 cells, no CPT, ATP luminescence, 48 h; Potency, µM (titrated, usually from 46.2 µM), for inactives: at the highest dose activity change, negative = growth inhibition, usual class: inhibitors; actives 15% (n = 420,000); AID 686978, 2013; also: potency is read from the fitted curve at half-maximal effect; nearly all actives have a fitted effect of over 55% in size
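Chicken DT40 Tdp1-/- cells stably complemented with human TDP1 were seeded at 400 cells/well with DMSO in place of 20 nM camptothecin. After compound pinning, cells grew at least 48 hr at 37 °C; viability read by CellTiter-Glo luminescence.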
DT40 TDP1 CPT – qHTS for Inhibitors of human tyrosyl-DNA phosphodiesterase 1 (TDP1): qHTS in cells in presence of CPT. chicken DT40 Tdp1-/-;hTDP1 cells + 20 nM CPT, ATP luminescence, 48 h. AID 686979, 2013. Potency, µM (doses to about 46.2 µM), inactives show at the highest dose activity change, negative = growth inhibition, actives largely listed as inhibitors. actives 12% (n = 420,000); also: potency is read from the fitted curve at half-maximal effect; nearly all actives have a fitted effect of over 55% in size
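Chicken DT40 Tdp1-/- cells stably complemented with human TDP1 were seeded at 400 cells/well in medium containing 20 nM camptothecin, exposed to pin-transferred compounds, and grown at 37 °C for at least 48 hr. Viability was read as ATP luminescence.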
Active calls of the source: *; ? = inconclusive; . = not tested or not shown; ! = not active in a repeat; [ ] = another dose, or the depositor's remark. Unless noted, calls follow the shape of the dose curve; as a rule, active = well fitted curve in the direction sought with a large enough effect; inconclusive = small, poorly fitted or top-dose-only effect, or another doubt; inactive = no such curve, though single readings can be large; an effect the other way counts as inactive or inconclusive. % is scaled to controls: 0 for no effect and ±100 for the full control effect.

SMILES	RORg inh	Gal4-VP16 FLuc	IL1B secr inh	ELG1 repair inh	DT40 TDP1 no CPT	DT40 TDP1 CPT
NC(Cc1nc2ccccc2[nH]1)c1ccc(Cl)cc1 (stereo unspecified)	-37%	-18%	.	?	-3%	10%
CCOc1ccc2c3c1O[C@H]1[C@@H](O)C=C[C@H]4[C@@H](C2)N(C)CC[C@@]341	24%	2%	.	.	?	-22%
CCN1C[C@@]2(COC)[C@H]3[C@@H](OC)[C@H]4C1[C@@]3([C@H](OC)C[C@@H]2O)[C@H]1C[C@@]2(O)[C@@H](OC(=O)c3ccccc3)[C@@H]1[C@@]4(OC(C)=O)[C@H](O)[C@@H]2OC	-3%[16.9 µM]	9%[17 µM]	.	.	.	.
c1ccc2c(c1)c1cc[n+]2CCCCC[n+]2ccc(c3ccccc32)NCCCCCN1	-31%	-12%	.	.	.	.
Cc1csc(NC(=O)C(Cl)c2ccccc2)n1 (stereo unspecified) (tested in a mixture with another compound)	.	.	-21	.	?	?
O=CC1=C(N2CCOCC2)/C(=C\c2ccccc2)CC1	13%	-12%	?	16%	?	?
COC(=O)C1=C(c2ccc(OCc3ccccc3)cc2)C[C@@H]2CC[C@H]1N2C(=O)NC1CCN(Cc2ccccc2)CC1	.	.	-21	0%	7.3µM*	8.2µM*
CC(C)[C@@]1(NC(=O)[C@@H]2C[C@@H]3c4cccc5[nH]cc(c45)C[C@H]3N(C)C2)O[C@@]2(O)[C@@H]3CCCN3C(=O)[C@H](Cc3ccccc3)N2C1=O	2.8µM*!	?	0	-14%	19µM*!	27µM*!
O=C(NCCc1ccccc1)c1ccc(CSc2nc3cccnc3n2Cc2ccc(F)cc2)cc1	.	.	.	.	15µM*	?
CC(=O)NCC(=O)Nc1ccc(Br)cc1C(=O)c1ccccc1	14%	-3%	.	0%	-24%	4%
CCOP(=O)(OCC)C(Nc1cccc(C(F)(F)F)c1)c1ccc(C)cc1 (stereo unspecified)	?	?	-16	7%	18µM*	?
CC(C)(C)n1nnnc1C(c1cccs1)N1CCC2(CC1)C(=O)NCN2c1ccccc1 (stereo unspecified)	.	.	-17	.	?	-19%
CC(O)(CS(=O)(=O)c1ccccc1)C(=O)Nc1ccc(C(F)(F)F)cc1 (stereo unspecified)	22%	-8%	13	3%	-18%	-30%
c1ccc2sc(C3(NCC4CC4)CCCCC3)cc2c1	.	.	.	.	13µM*	16µM*
CCCN(CCC)CCc1c[nH]c2ccccc12	.	.	.	.	?	19µM*
O=C(O)[C@@H]1C[C@H]2C[C@@H](CP(=O)(O)O)CC[C@H]2CN1	30%	-14%	.	.	-12%	12%
COc1cccc(C(C(=O)NCc2ccco2)N(Cc2ccco2)C(=O)Cn2nnc3ccccc32)c1 (stereo unspecified)	-11%	6%	-17	?	?	?
CO[C@@H](COC(N)=O)C1=C(N2CC2)C(=O)C(C)=C(N2CC2)C1=O	?	11µM*	.	.	.	.
Cc1cccc(CN2CC=C(c3noc(CCC(=O)Nc4ccc(C)c(F)c4)n3)CC2)c1	.	.	.	.	13µM*	16µM*
CC(C)c1ccc(Cc2cnc(NC(=O)c3ccc4c(c3)CC(c3ccccc3)OC4=O)s2)cc1 (stereo unspecified)	.	.	.	.	18µM*	23µM*
COc1ccc2c3c1OC1C(=O)CC[C@@]4(O)[C@@H](C2)N(CC2CC2)CC[C@]314 (stereo partly specified)	.	.	-17	15%	-19%	5%
CC(=O)OCC(=O)[C@@H]1CC[C@H]2[C@H]3CC[C@H]4C[C@@H](O)CC[C@]4(C)[C@@H]3C(=O)C[C@@]12C	-33%[16.9 µM]	-3%[17 µM]	.	.	.	.
C[N+](C)(C)CCOC(=O)C(O)(c1ccccc1)c1ccccc1	5%	5%	.	.	-1%	-5%
O=C(Nc1ccc(OC(F)(F)F)cc1)c1cccn(Cc2ccccc2Cl)c1=O	.	.	.	.	-1%	1%
COc1ccc(C2CN(C)CC2C(=O)c2ccc(F)cc2)cc1Cl (stereo unspecified)	11%	8%	-58*	5%	21µM*	-14%
SMILES	RORg inh	Gal4-VP16 FLuc	IL1B secr inh	ELG1 repair inh	DT40 TDP1 no CPT	DT40 TDP1 CPT
COc1nc(NC2CCCCC2)nc(NC(C)(C)C)n1	.	.	?	.	12µM*	?
COc1ccc2nc(N3CCN(C(=O)CS(=O)(=O)c4ccc(C)cc4)CC3)sc2c1	.	.	.	.	13µM*	12µM*
CCc1ccc(-n2nc(C)c3c2NC(=O)CSC3c2ccccc2C)cc1 (stereo unspecified)	.	.	.	.	18µM*	?
CC(C)(C)C(=O)Nc1ccc(S(=O)(=O)N2CC3CC(C2)c2cccc(=O)n2C3)cc1 (stereo unspecified)	-4%	0%	-13	-11%	8%	4%
C=CC[C@]1(O)CC[C@H]2[C@@H]3CCC4=CC(=O)CCC4=C3C=C[C@@]21C	23%	1%	.	.	7.5µM*	13µM*
CCn1c(CN2CCN(C)CC2)nc2ccccc21	.	.	.	.	-2%	-2%
FC(F)(F)c1cccc(NC2=NCCS2)c1	.	.	18	.	?	-20%
COCCCn1c(N)c(C(=O)NCCC(C)C)c2nc3ccccc3nc21	8%	-5%	-53*	?	?	?
COc1cc(/C=N/Nc2ccc(S(N)(=O)=O)cc2)cc(OC)c1OC	1%	0%	-2	-5%	21µM*	?
COc1ccc(C(=O)O[C@H]2CC[C@@]3(C)C4CCC5[C@]6(O)C[C@H](O)[C@@]7(O)C(CN8C[C@@H](C)CC[C@H]8[C@@]7(C)O)[C@]6(O)C[C@@]53O[C@@]42O)cc1OC (stereo partly specified)	.	.	.	.	-27%[21.1 µM]	1%[21.1 µM]
O=C(NCCSc1c(-c2ccc(F)cc2)[nH]c2ccccc12)c1ccc(S(=O)(=O)N2CCOCC2)cc1	.	.	.	.	4.1µM*	5.2µM*
CCC(c1nnnn1-c1ccc(OC)cc1)N1CCC(n2c(=O)[nH]c3ccccc32)CC1 (stereo unspecified)	.	.	-22	.	?	?
O=C(C1CCC(=O)N1Cc1ccccc1Cl)N1CCC2(CC1)OCCO2 (stereo unspecified)	-31%	8%	-1	1%	1%	4%
O=C(N/N=C/c1c(O)n(Cc2ccco2)c(=O)[nH]c1=O)c1ccccc1	?	-6%	5	?	4%	14%
CC(=O)C1=C(O)C2C3c4c[nH]c5cccc(c45)CC3C(C)(C)N2C1=O (stereo unspecified)	-29%	-24%	.	.	7.3µM*	10µM*
CS(=O)(=O)OCC(O)C(O)COS(C)(=O)=O (stereo unspecified)	9%	0%	.	.	11µM*	13µM*
CCCn1c(C(=O)c2ccc(OC)cc2)nc2ccccc21	-4%	2%	?	1%	?	?
COc1cc(N2C(=O)CC(=O)NC2=O)cc(OC)c1OC	-18%	5%	11	10%	7%	16%
CN1C(=O)CCS(=O)(=O)C1c1ccc(Cl)cc1 (stereo unspecified)	1%[10 µM]	1%	.	.	0%	9%
